Source: PubChem
E coli growth-1: E. coli V3065 growth inhibition, primary screen, counter-screen for AddAB inhibitor project, absorbance, OD600; 18 h; inhibition, % at 11.9 µM; actives 0.27% (n = 330,000); AID 449728, 2010;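 active = inhibition above the campaign's mean inhibition across all tested compounds plus 3 SD, cut at about 9.9% in these data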;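 also: uninfected addAB+ strain grown without phage in ampicillin broth; 0% = DMSO wells and 100% = ciprofloxacin 0.95 µg/ml wells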
AddAB inh: growth inhibition of E. coli expressing H. pylori AddAB, primary screen, AddAB inhibitor project, absorbance. inhibition, % at 11.9 µM. actives 0.29% (n = 330,000); in the data active = inhibition above about 12%;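 also: 0% = vehicle wells of infected cells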
E coli growth-2: E. coli growth inhibition, primary screen, OD600. Escherichia coli growth, 23 h; hits give low values. OD600 absorbance (no concentration beside the values). actives 0.21% (n = 330,000). AID 1053175, 2014;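 active = OD600 absorbance below the run mean of sample wells minus 3.6 SD, in any replicate, cut at about 0.56 in these data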
phage Ecoli inh: growth loss of phage-infected E. coli, primary screen, RecBCD inhibitor project, absorbance, with phage, HTS; inhibition, % at 11.9 µM; actives 0.26% (n = 360,000); AID 651602, 2012; in the data active = inhibition above about 11%
Tat transport: E. coli Tat export inhibitors, primary screen, MC4100, TorA-mCherry reporter, fluorescence, single point. inhibition, % at 10 µM. actives 0.036% (n = 340,000). AID 488895, 2010;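 active = mean replicate inhibition at least 50% and at least half of replicates individually reaching 50%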;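 also: exported cargo escapes ClpAP degradation while cytoplasmic cargo is degraded and loses fluorescence; 0% = median of neutral control wells and 100% = median of NaSCN control wells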
AddAB conf: growth loss of phage-infected E. coli expressing H. pylori AddAB, confirmation, AddAB inhibitor project, absorbance, E. coli V3065, T4 phage, triplicate; AID 488942, 2010; OD; T4 phage with gene 2 nonsense mutations; actives 64% (n = 880); shares compounds with AddAB inh; inhibition, % at 11.9 µM;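 active = mean inhibition above a set limit taken from the earlier primary screen, cut at about 13% in these data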;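 also: higher means less bacterial growth since AddAB block lets phage replicate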
RecBCD counter: growth loss of RecBCD+ E. coli with mutant T4 phage, counter-screen for AddAB inhibitor project, absorbance, V66 E. coli; shares compounds with AddAB inh; OD growth; inhibition, % at 11.9 µM; actives 73% (n = 880); AID 488955, 2010;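 active = mean inhibition above the mean of solvent-only control wells plus 3 SD, cut at about 4% in these data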;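 also: optical density read after an 18 h incubation at 37 °C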
Bact viability: bacterial viability inhibition counter-screen, confirmation, counter-screen for AddAB inhibitor project, absorbance; actives 35% (n = 880); inhibition, % at 11.9 µM; absorbance (AddAB counterscreen); shares compounds with AddAB inh; in the data active = inhibition above about 25%
Starred values were filed as active, the others as inactive; ! = repeats disagree. Sampled rows, rich in hits. Any-hit rate of the full collection: about 0.5%.

Results for Oc1cc(Cl)c(Cl)c(Cl)c1 ?
E coli growth-2: 0.068*; phage Ecoli inh: 3; Tat transport: -13

Results for CN1C(=O)NC(=O)/C(=C\c2ccc([N+](=O)[O-])o2)C1=O ?
E coli growth-1: -4; AddAB inh: -2; Tat transport: 0

Results for CCCCCCCCCCCCCCCC[N+](C)(C)C ?
E coli growth-1: 2; AddAB inh: -1; E coli growth-2: 0.069*; phage Ecoli inh: 1; Tat transport: 32

What do the screens show for `CN1C(=O)NC(=O)/C(=C/c2ccc([N+](=O)[O-])o2)C1=O`?
E coli growth-1: 2; AddAB inh: 3; E coli growth-2: 0.3*; phage Ecoli inh: 2

Results for COC(=O)C1=C(c2c(C)noc2C)CC2CCC1N2C(=O)NCCOc1ccc(OC)cc1 (configuration not stated) ?
E coli growth-2: 0.71

What do the screens show for `Cn1ncnc2c(=O)n(C)c(=O)nc1-2`?
E coli growth-1: 45*; AddAB inh: 47*; E coli growth-2: 0.048*; Tat transport: 128*; AddAB conf: 73*; RecBCD counter: 76*; Bact viability: 79*

What do the screens show for `CN(C)C1(c2nnnn2-c2ccc(Cl)cc2)CCCCC1`?
E coli growth-1: 1; AddAB inh: 10; phage Ecoli inh: 3; Tat transport: -2

Results for Cc1c2ccncc2c(C)c2c1[nH]c1ccccc12 ?
E coli growth-1: 14*; AddAB inh: 13*; E coli growth-2: 0.42*; Tat transport: -10; AddAB conf: 9; RecBCD counter: 0; Bact viability: 11

How did COC(=O)C1=C(c2ccc(Cl)c(C(F)(F)F)c2)CC2CCC1N2C(=O)NC1CC1 (configuration not stated) do in these assays?
E coli growth-2: 0.7

Results for N#CC1c2ccccc2-n2nncc2CN1Cc1cc(Cl)cc(Cl)c1 (configuration not stated) ?
phage Ecoli inh: 4; Tat transport: 56*

How did COc1cc2c3c(c1OC)Oc1ccc(cc1)CC1c4c(cc(OC)c(OC)c4Oc4ccc(cc4)CC3N(C)CC2)CCN1C (configuration not stated) do in these assays?
E coli growth-2: 0.69

How did COC(=O)C1=C(c2ccc(-c3ccccc3)c(F)c2)CC2CCC1N2C(=O)N1CCCCC1 (configuration not stated) do in these assays?
E coli growth-2: 0.73

What do the screens show for `COC1C(OC(=O)c2ccc(C)[nH]2)C(O)C(Oc2ccc3c(O)c(NC(=O)c4ccc(O)c(CC=C(C)C)c4)c(=O)oc3c2Cl)OC1(C)C` (configuration not stated)?
E coli growth-1: -1; AddAB inh: 3; E coli growth-2: 0.052*; phage Ecoli inh: 9; Tat transport: -24

How did c1ccc2c(c1)[nH]c1cnccc12 do in these assays?
E coli growth-1: 3; AddAB inh: 4; E coli growth-2: 0.63; phage Ecoli inh: 4; Tat transport: 8

Results for COC(=O)C1=C(c2cc3ccccc3o2)CC2CCC1N2C(=O)NCCNC(C)=O (configuration not stated) ?
E coli growth-2: 0.7

What do the screens show for `COP(=O)(OC)C(NC(=O)C=Cc1ccccc1)C(Cl)(Cl)Cl` (configuration not stated)?
E coli growth-2: 0.7

Results for CN(C)C1C(=O)C(C(N)=O)=C(O)C2(O)C(=O)C3=C(O)c4c(O)cccc4C(C)(O)C3CC12 (configuration not stated) ?
E coli growth-1: 94*; AddAB inh: 85*; Tat transport: 147*; AddAB conf: 94*; RecBCD counter: 93*; Bact viability: 92*

Results for O=c1[nH]sc2cc(F)ccc12 ?
E coli growth-2: 0.49*; phage Ecoli inh: -1; Tat transport: -20

What do the screens show for `COc1cc2c3c(c1OC)Oc1ccc(cc1)C[C@H]1c4c(cc(OC)c(OC)c4Oc4ccc(cc4)C[C@@H]3N(C)CC2)CCN1C`?
E coli growth-1: 0; AddAB inh: 3; phage Ecoli inh: 1; Tat transport: 54*

What do the screens show for `COc1cc(C2c3cc4c(cc3C(OC)C3COC(=O)C23)OCO4)cc(OC)c1O` (configuration not stated)?
E coli growth-2: 0.65

Results for CC(C)CC(N(C)C)C1(c2ccc(Cl)cc2)CCC1 (configuration not stated) ?
E coli growth-1: 27*!; AddAB inh: 37*!; E coli growth-2: 0.52*!; phage Ecoli inh: 2; Tat transport: -6; AddAB conf: 100*; RecBCD counter: 3; Bact viability: 67*

How did COC(=O)C1=C(c2ccc(OC(F)(F)F)cc2)CC2CCC1N2C(=O)N1CCCC1 (configuration not stated) do in these assays?
E coli growth-2: 0.67

Results for CCCN1CCC2c3cc(O)ccc3CCC21 (configuration not stated) ?
E coli growth-2: 0.67

Results for CN1C(=O)C2C[C@@]3(Br)c4ccccc4N(OOSc4ccccc4)C3N2C(=O)C1Cc1ccccc1 (some centres not stated) ?
E coli growth-2: 0.7

Results for O=C(Cc1cccs1)N1CCC2(CC1)OCCO2 ?
E coli growth-1: 11*; AddAB inh: 8; E coli growth-2: 0.68; phage Ecoli inh: 1; Tat transport: -3

What do the screens show for `CN(C)C(=S)SSC(=S)N(C)C`?
E coli growth-1: -1; AddAB inh: 0; E coli growth-2: 0.49*; phage Ecoli inh: 5; Tat transport: 12
